Experiment [1] is described as follows: yeast TOR reporter LAP4-GFP level changes – cell-based, second cherry pick, flow cytometry, confirmation (AID 2621).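 Also: ratio of well median GFP fluorescence to plate DMSO mean so 100% = DMSO.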 As to conditions: S. cerevisiae LAP4-GFP strain, 3 h, at 10 µM, stronger effect = higher value. (In general: Flow cytometry measures light scatter and fluorescence of single cells or particles in a stream.)
A short description of experiment [2]: TOR pathway reporter MEP2-GFP, hit retest – S. cerevisiae, flow cytometry GFP, second cherry picks, confirmation (AID 2622;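 active = GFP signal above 150% of the solvent control wells, that is a rise of more than half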;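 also: median channel GFP fluorescence of all gated yeast cells per well; ratio of median GFP to plate DMSO average so 100% = DMSO level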). As to conditions: S. cerevisiae MEP2-GFP strain, 3 h, at 10 µM, stronger effect = higher value.
Experiment [3] in a line: retest of hits on RPL19A-GFP strain – cell-based, S. cerevisiae, flow cytometry, second cherry pick, confirmation (AID 2623;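 active = under 65% GFP response relative to DMSO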;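 also: median GFP channel fluorescence per well over the all cells gate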). As to conditions: 3 h, at 10 µM, stronger effect = lower value, 100% means same as DMSO wells.
Experiment [4] can be described thus: yeast TOR pathway CIT2-GFP reporter modulation – flow cytometry, second cherry pick, single plex, confirmation (AID 2624;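 active = GFP response vs DMSO above about 150%, limit read from the data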;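 also: median green fluorescence per well over all gated yeast cells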). As to conditions: S. cerevisiae CIT2-GFP strain, 3 h, at 10 µM, stronger effect = higher value, DMSO control wells read 100%.
The nature of experiment [5]: yeast AGP1-GFP fluorescence change, single-dose confirmation – cell-based, flow cytometry, S. cerevisiae, cherry pick set 2 (AID 2643;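 active = over 150 percent of DMSO response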;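 also: median GFP channel fluorescence over all cells without mother daughter split; sample median GFP divided by mean DMSO control so 100% equals DMSO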). As to conditions: S. cerevisiae AGP1-GFP strain, 3 h, at 10 µM, stronger effect = higher value.
Experiment [6] in a line: reduced mouse 2C T cell binding to pMHC/ICAM-1 vesicles – MLPCN validation set, flow cytometry, LFA-1/ICAM-1 modulator project, pilot screen (AID 2523;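 active = response below a set limit, under 55% cells CD8-positive and vesicle-bound, and CD8 cells' 90th-percentile brightness under 279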;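 as to vesicle binding response: mean PE anti-B7-1 fluorescence of CD8+ cells relative to row control; 100% = QL9-loaded vesicles with DMSO vehicle in the same plate row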). As to conditions: 2C mouse CD8+ T cells, at 7 µM, stronger effect = lower value; double positive events: measured here: CD8+/vesicle+ event percentage.
Experiment [7] addresses Integrin beta-1 (Homo sapiens) + Integrin alpha-4 (Homo sapiens) (UniProt P13612+P05556). As to the kind of experiment: alpha4beta1 integrin LIBS antibody binding reduction – U937 cells, HUTS-21 mAb, flow cytometry, validation set, VLA-4 allosteric modulator project, pilot screen (AID 2674;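 active = inhibition above 50%, about 3 SD of the validation set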;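 also: antibody binding induced by the VLA-4 ligand LDV present at three times its Kd; 0% = LDV ligand with antibody and no compound and 100% = antibody without LDV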). As to conditions: HUTS-21 LIBS mAb binding, at 6.7 µM, stronger effect = higher value, binding induced by LDV ligand.

Experiment [8] has as its target Beta-adrenergic receptor kinase 1 (Homo sapiens) (UniProt P25098). As to the kind of experiment: GRK2 binders displacing RNA aptamer, biochemical, validation, human GRK2, bead flow cytometry (AID 488806;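 active = aptamer binding inhibition above 30%, about 3 SD of noise from non-fluorescent compounds; inactive = inhibition at or below 30%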). As to conditions: bead-bound GRK2, FAM-aptamer displacement, at 10 µM, stronger effect = higher value.
For experiment [9], the target named is Beta-2 adrenergic receptor (Homo sapiens) (UniProt P07550). As to the kind of experiment: agonist-induced loss of surface beta2AR – cell-based, FAP fluorogen, flow cytometry, validation set, pilot screen (AID 504459;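 active = percent response above 42, roughly 3 SD of non-fluorescent test compounds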;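 also: agonist-driven loss of surface beta2AR via internalization measured by FAP dye flow cytometry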). As to conditions: Am2.2-beta2AR cells, at 10 µM, stronger effect = higher value.
Chain of Beta-2 adrenergic receptor (Homo sapiens) (P07550 whole entry, looked up): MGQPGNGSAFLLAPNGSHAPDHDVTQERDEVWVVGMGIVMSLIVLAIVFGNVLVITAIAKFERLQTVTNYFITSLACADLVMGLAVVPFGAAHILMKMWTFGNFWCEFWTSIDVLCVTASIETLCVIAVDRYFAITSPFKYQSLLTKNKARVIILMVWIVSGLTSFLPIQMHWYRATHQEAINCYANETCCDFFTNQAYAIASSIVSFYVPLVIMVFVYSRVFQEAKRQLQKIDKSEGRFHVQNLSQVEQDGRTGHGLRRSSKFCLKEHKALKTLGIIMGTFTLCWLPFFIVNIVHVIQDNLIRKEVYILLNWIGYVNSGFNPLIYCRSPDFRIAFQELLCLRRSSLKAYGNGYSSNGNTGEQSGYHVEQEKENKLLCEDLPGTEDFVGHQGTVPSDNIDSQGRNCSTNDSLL
Experiment [10] concerns the target AP-2 complex subunit beta (Homo sapiens) (UniProt P63010). As to the kind of experiment: beta-arrestin/AP2 interaction blockers – biochemical, validation set, GST-AP2 beads, flow cytometry, pilot screen (AID 504541;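 active = inhibition above 54%, about 3 SD of non-fluorescent compounds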;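 also: AP2 carries R879A mutation and is captured from E. coli lysate; bead-bound FITC arrestin peptide fluorescence measuring arrestin peptide binding to AP2; 0% = DMSO wells and 100% = excess unlabeled arrestin peptide control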). As to conditions: FITC arrestin peptide, at 10 µM, stronger effect = higher value, AP2 beta2 appendage fragment, R879A mutant.
A short description of experiment [11]: cytosolic pH regulators acting via V-ATPase – S. cerevisiae, pHLuorin, HTS validation (AID 504600; in the data active = response above about 15%;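 also: plate controls were DMSO for no effect and reference compound for full effect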). As to conditions: V-ATPase proton transport, at 10 µM, stronger effect = higher value.
The test system of experiment [12] is anti-desmoglein-3 scFv antibody binding to human DSG3. As to the kind of experiment: blockers of pathogenic pemphigus antibody–desmoglein-3 binding – biochemical, validation compound set, bead-based, flow cytometry, pilot screen (AID 588368;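 active = binding below the plate cutoff, the plate median minus 3 SD, with a reading above zero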;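 also: signal is the median channel fluorescence of bead-bound GFP antibody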). As to conditions: Protein G beads, DSG3-Fc, scFv-GFP binding, at 10 µM, stronger effect = lower value.
Experiment [13] can be described thus: Nile Red efflux blockade in pump-expressing yeast – validation compound set, multiplex, phenotypic, pilot screen (AID 588506;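 active = efflux inhibition above 0.42, the validation set average plus 4 SD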;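 also: Nile Red retained in cells so higher fluorescence means more efflux inhibition; 0 = negative control wells and 1 = enniatin B 25 µM full block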). As to conditions: S. cerevisiae pump-expressing triplex, Nile Red efflux flow cytometry; at 10 µM; stronger effect = higher value; the pumps come from Candida albicans.
The target in experiment [14] is ATP-binding cassette sub-family B member 6 (Homo sapiens) (UniProt Q9NP58). Briefly: blockers of ABCB6-driven porphyrin uptake – K562-ABCB6 cells, flow cytometry, validation set, pilot screen (AID 588550;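 active = inhibition above the screen-wide mean plus 3 SD, about 51%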;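 also: 0% = DMSO wells and 100% = benzethonium chloride 70 µM positive control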). As to conditions: K562-ABCB6 porphyrin accumulation, 1 h, at 10 µM, stronger effect = higher value.
Chain of ATP-binding cassette sub-family B member 6 (Homo sapiens) (Q9NP58 whole entry, looked up): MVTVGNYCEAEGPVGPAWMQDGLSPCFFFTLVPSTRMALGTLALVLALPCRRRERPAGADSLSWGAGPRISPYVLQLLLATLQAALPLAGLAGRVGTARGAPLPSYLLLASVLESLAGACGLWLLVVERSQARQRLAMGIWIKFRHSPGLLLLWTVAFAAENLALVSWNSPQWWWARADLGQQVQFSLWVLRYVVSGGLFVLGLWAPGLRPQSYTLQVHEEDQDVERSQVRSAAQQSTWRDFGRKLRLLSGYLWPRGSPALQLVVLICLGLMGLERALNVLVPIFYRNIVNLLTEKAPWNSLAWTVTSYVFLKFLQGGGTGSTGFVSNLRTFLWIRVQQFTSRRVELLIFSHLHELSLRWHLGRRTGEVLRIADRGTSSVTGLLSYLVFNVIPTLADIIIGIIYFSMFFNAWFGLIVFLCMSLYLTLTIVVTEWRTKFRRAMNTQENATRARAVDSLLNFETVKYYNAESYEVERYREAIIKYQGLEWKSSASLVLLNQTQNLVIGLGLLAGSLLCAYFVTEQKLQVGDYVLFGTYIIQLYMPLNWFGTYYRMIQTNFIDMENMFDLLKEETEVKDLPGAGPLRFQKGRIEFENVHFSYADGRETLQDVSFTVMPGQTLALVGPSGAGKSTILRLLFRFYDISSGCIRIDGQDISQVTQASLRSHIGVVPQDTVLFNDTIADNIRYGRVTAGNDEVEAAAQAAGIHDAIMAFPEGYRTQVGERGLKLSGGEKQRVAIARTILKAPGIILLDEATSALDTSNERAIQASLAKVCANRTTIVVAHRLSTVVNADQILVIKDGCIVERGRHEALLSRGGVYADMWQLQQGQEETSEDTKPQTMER
The nature of experiment [15]: AML differentiation inducers, ER-HoxA9 marrow cells – cell-based, GFP/MAC1 double positive, flow cytometry, validation set, primary screen (AID 588685;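 active = differentiation response of at least 50%, scaled between solvent and reference control, from cells with both markers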;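 also: compound exposure lasts four days before antibody staining and flow analysis; 0% = DMSO wells and 100% = 5 µM fulvestrant positive control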). As to conditions: stronger effect = higher value, normalized: vehicle 0, fulvestrant 100.
Experiment [16] in a line: calorie-restriction mimetic ROS inhibitors, yeast – validation compound set, pilot screen (AID 2706;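 active = superoxide response below 65% of plate, a cut near 3 SD across the whole screen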;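 also: yeast exposed to compound for one week at 30 degrees C before staining; 100% = mean of all compound wells on the same plate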). As to conditions: S. cerevisiae aging, superoxide DHE fluorescence; at 10 µM, stronger effect = lower value.
The nature of experiment [17]: green-channel fluorescence artefact in S. cerevisiae – s288c strain, artefact control for yeast TOR pathway GFP screen, dose response (AID 2757;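 active = fluorescence span over the dose series, or activity score, above about 33, limit read from the data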;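 also: thousands of bead-calibrated equivalent soluble fluorophore molecules from median cell fluorescence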). As to conditions: 520 nm autofluorescence, flow cytometry, 3 h, at 33 µM, stronger effect = higher value, zero means same as solvent-only cells.

Some of the results follow. Calls of active or inactive are those of the source.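 The calls were made as follows, unless noted: active = GFP signal as percent of the solvent control above about 150%, meaning raised reporter expression (limit read from the data); inconclusive = fewer than 70 cells counted in the well; inactive = the rest.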

Chain of AP-2 complex subunit beta (Homo sapiens) (P63010 whole entry, looked up, the tested form may be a part, one chain of several): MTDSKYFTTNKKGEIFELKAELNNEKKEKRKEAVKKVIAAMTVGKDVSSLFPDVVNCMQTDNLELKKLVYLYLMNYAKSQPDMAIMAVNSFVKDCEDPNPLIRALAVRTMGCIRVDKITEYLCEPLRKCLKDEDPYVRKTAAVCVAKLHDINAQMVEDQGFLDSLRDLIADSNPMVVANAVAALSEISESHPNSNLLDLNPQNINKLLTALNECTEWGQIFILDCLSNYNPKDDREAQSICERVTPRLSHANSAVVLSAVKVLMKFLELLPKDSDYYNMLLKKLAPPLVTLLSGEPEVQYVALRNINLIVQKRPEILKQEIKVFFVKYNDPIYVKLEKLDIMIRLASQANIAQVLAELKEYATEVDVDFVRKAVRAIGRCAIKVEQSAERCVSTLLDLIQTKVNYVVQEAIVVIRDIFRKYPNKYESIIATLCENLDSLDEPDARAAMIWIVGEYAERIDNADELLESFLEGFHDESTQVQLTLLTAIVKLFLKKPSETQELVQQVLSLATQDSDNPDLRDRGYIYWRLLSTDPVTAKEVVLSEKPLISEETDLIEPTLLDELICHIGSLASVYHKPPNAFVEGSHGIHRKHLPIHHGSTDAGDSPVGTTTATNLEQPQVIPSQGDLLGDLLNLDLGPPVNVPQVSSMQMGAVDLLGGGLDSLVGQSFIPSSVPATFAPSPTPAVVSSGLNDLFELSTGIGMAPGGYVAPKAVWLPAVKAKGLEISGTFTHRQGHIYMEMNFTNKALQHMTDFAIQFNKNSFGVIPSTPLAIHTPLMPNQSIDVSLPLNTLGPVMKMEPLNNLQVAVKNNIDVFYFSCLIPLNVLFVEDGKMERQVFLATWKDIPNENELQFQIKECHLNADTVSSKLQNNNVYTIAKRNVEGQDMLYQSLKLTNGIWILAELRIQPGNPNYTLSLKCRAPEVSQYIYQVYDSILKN
Chain of Beta-adrenergic receptor kinase 1 (Homo sapiens) (P25098 whole entry, looked up): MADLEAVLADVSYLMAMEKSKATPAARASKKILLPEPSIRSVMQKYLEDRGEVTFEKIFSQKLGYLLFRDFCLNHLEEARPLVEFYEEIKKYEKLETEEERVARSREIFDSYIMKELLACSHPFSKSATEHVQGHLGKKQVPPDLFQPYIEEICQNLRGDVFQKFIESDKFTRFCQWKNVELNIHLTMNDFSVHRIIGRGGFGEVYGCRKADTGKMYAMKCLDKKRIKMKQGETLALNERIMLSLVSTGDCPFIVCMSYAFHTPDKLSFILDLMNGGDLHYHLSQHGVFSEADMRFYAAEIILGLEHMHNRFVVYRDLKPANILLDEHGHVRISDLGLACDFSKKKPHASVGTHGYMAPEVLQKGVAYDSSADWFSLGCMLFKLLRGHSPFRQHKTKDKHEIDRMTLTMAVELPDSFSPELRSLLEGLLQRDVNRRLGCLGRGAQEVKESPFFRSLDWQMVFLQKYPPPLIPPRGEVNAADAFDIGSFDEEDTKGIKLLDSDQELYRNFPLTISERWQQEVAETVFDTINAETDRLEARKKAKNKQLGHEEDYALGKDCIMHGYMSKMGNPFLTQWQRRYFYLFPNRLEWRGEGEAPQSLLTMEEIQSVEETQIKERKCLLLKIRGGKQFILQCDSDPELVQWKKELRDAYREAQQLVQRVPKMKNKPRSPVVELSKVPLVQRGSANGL
Chain of Integrin beta-1 (Homo sapiens) + Integrin alpha-4 (Homo sapiens) (P05556 whole entry, looked up): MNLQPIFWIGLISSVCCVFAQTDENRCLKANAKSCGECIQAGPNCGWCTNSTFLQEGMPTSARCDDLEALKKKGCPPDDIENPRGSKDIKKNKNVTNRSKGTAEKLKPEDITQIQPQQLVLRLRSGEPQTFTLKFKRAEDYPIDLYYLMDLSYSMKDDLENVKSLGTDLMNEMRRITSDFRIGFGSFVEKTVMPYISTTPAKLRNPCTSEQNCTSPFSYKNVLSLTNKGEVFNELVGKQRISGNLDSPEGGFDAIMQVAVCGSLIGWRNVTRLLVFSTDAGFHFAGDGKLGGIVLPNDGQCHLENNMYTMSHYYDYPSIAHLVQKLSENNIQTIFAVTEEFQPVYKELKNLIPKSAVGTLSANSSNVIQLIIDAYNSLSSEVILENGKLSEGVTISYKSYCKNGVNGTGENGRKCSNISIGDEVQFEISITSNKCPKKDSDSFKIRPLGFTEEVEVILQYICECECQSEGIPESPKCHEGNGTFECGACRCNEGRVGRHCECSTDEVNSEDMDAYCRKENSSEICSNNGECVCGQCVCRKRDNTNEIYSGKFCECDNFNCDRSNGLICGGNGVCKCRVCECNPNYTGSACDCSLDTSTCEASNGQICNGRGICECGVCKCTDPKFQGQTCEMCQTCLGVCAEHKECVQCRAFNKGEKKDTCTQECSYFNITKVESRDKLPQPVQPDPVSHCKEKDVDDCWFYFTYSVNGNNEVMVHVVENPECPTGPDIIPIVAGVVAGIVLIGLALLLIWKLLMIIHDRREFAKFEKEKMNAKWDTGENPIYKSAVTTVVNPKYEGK
Chain of Integrin beta-1 (Homo sapiens) + Integrin alpha-4 (Homo sapiens) (P13612 whole entry, looked up): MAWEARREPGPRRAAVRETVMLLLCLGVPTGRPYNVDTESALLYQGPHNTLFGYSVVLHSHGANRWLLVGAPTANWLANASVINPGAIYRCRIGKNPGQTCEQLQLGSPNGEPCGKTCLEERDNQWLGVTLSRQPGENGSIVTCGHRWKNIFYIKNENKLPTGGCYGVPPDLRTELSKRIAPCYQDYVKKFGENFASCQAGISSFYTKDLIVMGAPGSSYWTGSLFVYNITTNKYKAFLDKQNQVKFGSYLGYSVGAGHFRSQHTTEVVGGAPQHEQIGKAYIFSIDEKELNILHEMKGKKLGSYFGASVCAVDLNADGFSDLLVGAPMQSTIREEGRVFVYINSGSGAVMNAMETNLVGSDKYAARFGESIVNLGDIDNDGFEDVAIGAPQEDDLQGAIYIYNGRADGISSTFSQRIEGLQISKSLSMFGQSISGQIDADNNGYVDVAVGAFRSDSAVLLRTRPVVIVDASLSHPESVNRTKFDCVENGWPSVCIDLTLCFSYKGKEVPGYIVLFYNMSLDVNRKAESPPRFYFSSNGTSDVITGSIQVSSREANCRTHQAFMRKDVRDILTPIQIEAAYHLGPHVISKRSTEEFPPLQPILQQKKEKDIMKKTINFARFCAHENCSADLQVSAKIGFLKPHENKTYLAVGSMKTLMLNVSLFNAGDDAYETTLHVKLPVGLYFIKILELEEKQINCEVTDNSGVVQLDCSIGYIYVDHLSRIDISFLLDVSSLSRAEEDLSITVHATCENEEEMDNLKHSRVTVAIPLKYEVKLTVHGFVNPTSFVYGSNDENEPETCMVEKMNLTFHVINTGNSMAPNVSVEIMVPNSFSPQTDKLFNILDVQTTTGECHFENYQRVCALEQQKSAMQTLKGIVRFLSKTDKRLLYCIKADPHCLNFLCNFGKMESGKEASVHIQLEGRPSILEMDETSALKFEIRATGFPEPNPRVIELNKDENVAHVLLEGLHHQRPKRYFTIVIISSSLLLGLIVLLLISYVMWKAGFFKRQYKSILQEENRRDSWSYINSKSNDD

Consider `COC(=O)C[n+]1cccc2ccccc21`, for which the GFP response vs DMSO in experiment [1] was 106% (inactive); in [2] it was 103% (inactive); in experiment [3], 100% (inactive); in experiment [4] it was 118% (inactive). Moreover, the percent response vs DMSO in [5] was 105% (inactive).

With `CN1CCc2cccc3c2[C@H]1Cc1ccc(O)c(O)c1-3`, in experiment [6], the double positive events was 61%. Moreover, the vesicle binding response in experiment [6] is 187% (inactive). For the same molecule, the inhibition (as a rule, the drop in the measured response relative to a control, in per cent) in experiment [7] was -17.1% (inactive); in experiment [10], 3.9% (inactive); in experiment [14] it was -1% (inactive). Besides, the aptamer binding inhibition in experiment [8] is 4% (inactive). Moreover, the response in experiment [9] was 6.81% (inactive); in experiment [11], 2.95% (inactive). Moreover, the binding (% of control) in [12] was 94.3% (inactive). Further, the efflux inhibition (fraction of control) in experiment [13] was 0.08 (inactive). Further, the differentiation response in experiment [15] is 20.8% (inactive).

In the case of `CCc1nnc(SCc2cccc(F)c2)nc1CC`, the GFP response vs DMSO in [1] is 104% (inactive); in [2], 96.1% (inactive); in experiment [3], 95.5% (inactive); in experiment [4], 89% (inactive). In [5], the percent response vs DMSO was 97.8% (inactive).

In experiment [6], `Oc1ccc(Cl)cc1Cc1cc(Cl)ccc1O` had a double positive events of 63.4%. In addition, in [6], the vesicle binding response was 194% (inactive). Also, in experiment [16], the superoxide response (% of plate) is 110% (inactive). Moreover, the aptamer binding inhibition in experiment [8] was 3% (inactive). Also, the response is 17.5% (inactive) in experiment [9] and 0.73% (inactive) in experiment [11]. In addition, the values for the inhibition in experiment [10] and in experiment [14] were 24.9% (inactive) and 11% (inactive), respectively. In [12], the binding (% of control) was 108% (inactive). Also, the efflux inhibition (fraction of control) in [13] is -0.04 (inactive). Further, in experiment [15], the differentiation response is 4.2% (inactive).

In experiment [6], `CS(=O)(=O)Oc1ccc2c(c1)O/C(=C\C=C\c1ccccc1)C2=O` came in with a double positive events of 64.8%. In [6], the vesicle binding response was 247% (inactive). The inhibition in [7] was -40.9% (inactive); in [10] it was 27.4% (inactive); in [14], -22% (inactive). Further, in experiment [8], the aptamer binding inhibition is 4% (inactive). Further, the response in experiment [9] was 26.6% (inactive); in experiment [11], -12.2% (inactive). The binding (% of control) in experiment [12] was 88.2% (inactive). In addition, the efflux inhibition (fraction of control) in experiment [13] was -0.14 (inactive). Besides, the differentiation response in experiment [15] is 30.5% (inactive).

In the case of `O=C(Nc1nnc(-c2ccc(Cl)cc2)o1)c1ccccc1Br`, the GFP response vs DMSO was 174% (active) in experiment [1], 120% (inactive) in experiment [2], 99.6% (inactive) in [3] and 133% (inactive) in experiment [4]. Also, in experiment [5], the percent response vs DMSO is 95.3% (inactive). In addition, the fluorescence change (kMESF span) in [17] was 0.5 (inactive).

On to `CCCn1nc(C(=O)NNC(=O)CCOc2ccccc2OCC)c2ccccc2c1=O`, for which the GFP response vs DMSO in experiment [1] was 102% (inactive); in [2], 97.8% (inactive); in experiment [3], 102% (inactive); in [4], 121% (inactive). For the same molecule, the percent response vs DMSO in [5] was 99% (inactive).

Take `CC(Oc1ccc2ccccc2c1)C(=O)NNC(=S)NC(=O)c1ccco1` (stereo not given): the GFP response vs DMSO was 312% (active) in [1], 175% (active) in [2], 101% (inactive) in experiment [3] and 187% (active) in experiment [4]. In experiment [5], the percent response vs DMSO is 112% (inactive). Moreover, the fluorescence change (kMESF span) in experiment [17] was 2.02 (inactive).

As for `CC(C)[C@@H]1COC(c2cccc(C3=N[C@H](C(C)C)CO3)c2)=N1`, the GFP response vs DMSO in experiment [1] was 99% (inactive); in experiment [2] it was 98.2% (inactive); in experiment [3] it was 101% (inactive); in [4], 97.2% (inactive). For the same molecule, the percent response vs DMSO in experiment [5] is 95.8% (inactive).

For `CCC(=C/c1sc2ccc3ccccc3c2[n+]1C)/C=C1\Sc2ccc3ccccc3c2N1C`, the GFP response vs DMSO in experiment [1] is 2930% (active); in [2], 285% (active); in experiment [3], 451% (inactive); in experiment [4] it was 303% (active). The percent response vs DMSO in experiment [5] is 98.8% (inactive).

`CN(Cc1ccccc1)C(=O)C(=O)c1cn(CC(=O)N2CCCC2)c2ccccc12`: the GFP response vs DMSO in experiment [1] is 103% (inactive); in experiment [2] it was 96.1% (inactive); in [3] it was 95% (inactive); in experiment [4], 103% (inactive). For the same molecule, the percent response vs DMSO in experiment [5] is 98.3% (inactive).

As for `Cc1ccc2nc(N(CCN(C)C)C(=O)C3=COCCO3)sc2c1`, the GFP response vs DMSO is 102% (inactive) in experiment [1], 105% (inactive) in [2], 98.9% (inactive) in experiment [3] and 103% (inactive) in [4]. Also, in experiment [5], the percent response vs DMSO was 104% (inactive).

Values taken from PubChem BioAssay.
